Reference: PubChem BioAssay (NCATS)
Results filed as inconclusive are left out. The source made the active and inactive calls. The call rests on the fitted dose curve; in most records, active means well fitted cell-killing curve with a large enough effect; inconclusive means small, poorly fitted or top-dose-only effect; inactive means flat fitted curve, though single readings scatter.

experiment: Cell Viability - LYMP2-018 (AID 985); settings: LYMP2-018 lymphoblastoid cells, viability (qHTS); series mostly up to 92.2 µM; activity change, negative = cytotoxicity: at the top concentration;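 further: compound exposure lasted 24 hr at 37 °C; plate controls were DMSO only for no effect and tetraoctylammonium bromide at 92 µM for full effect; nearly all actives have a fitted effect of over 50% in size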
Description: NIH Chemical Genomics Center [NCGC]
NIH Molecular Libraries Screening Centers Network [MLSCN]
National Institutes of Environmental Health Sciences [NIEHS]
National Toxicology Program [NTP]
We have developed a 1536-well cell-based assay for quantitative high throughput screening (qHTS) against a number of cell lines to determine in vitro cytotoxicity of small molecules. This particular assay uses a human lymphoblastoid cell line (LYMP2-018) purchased from Coriell Institute for Medical Research.
NCGC Assay Protocol Summary:
The CellTiter-Glo luminescent cell viability assay (Promega) is a homogeneous method to measure the number of viable cells in culture. The end point readout of this assay is based on quantitation of intracellular ATP, an indicator of metabolic activity, using the luciferase reaction. Luciferase catalyzes the oxidation of beetle Luciferin to oxyluciferin and light in the presence of ATP. The luminescent signal is proportional to amount of ATP present.
Using the CellTiter-Glo luminescent cell viability assay, the amount of cellular ATP was measured in the lymphoblastoid cell line with complete culture medium following compound treatment for 24 hours. The assay was performed in opaque white Kalypsys 1536-well plates. In the screen, tetraoctylammonium bromide was used as positive control. Library compounds were measured for their ability to cause acute toxicity in the cell line, as reflected by a decrease in intracellular ATP levels, in a concentration-dependent manner. […] AC50 values were determined from concentration-response data modeled with the standard Hill equation.
qHTS protocol for CellTiter Glo lymphoblastoid cellular assay
[Step] [Parameter] [Value] [Description]
1. Reagent; 5 uL; 2500 lymphoblastoid cells/well
2. Time; 5 hr; 37 C incubation
4. Controls; 23 nL; Tetraoctylammonium bromide 6.4pM to 92 uM
5. Time; 24 hr; 37 C incubation
6. Reagent; 5 uL; CellTiter Glo reagent
7. Time; 30 min; Room Temperature
8. Detection; Luminescence; Viewlux plate reader
Keywords: cell viability, cytotoxicity, lymphoblastoid cell line, luminescence, NTPHTS, NTPHTS_NCGC, NIEHS, DSSTox, MLSMR, MLSCN, NIH Roadmap, qHTS, NCGC

| SMILES | activity change, negative = cytotoxicity |
| --- | --- |
| Cc1ccc2cccnc2c1 | -1.35% (inactive) |
| N#CC1(O)CCCCC1 | -12% (inactive) |
| CCCCC(CC)CO (stereo not given) | -6.17% (inactive) |
| C=C(C)C(N)=O | -3.8% (inactive) |
| COCCOC(=O)c1ccccc1C(=O)OCCOC | -14.9% (inactive) |
| FB(F)F | -13% (inactive) |
| O=C(O)CN(CC(=O)O)CC(=O)O | -5.24% (inactive) |
| CCc1ccccc1 | 4.68% (inactive) |
| COc1ccc(OC)cc1 | -1.18% (inactive) |
| CC(=O)C1(C)CC2=C(CCCC2(C)C)CC1C (stereo not given) | -11.9% (inactive) |
| CCC(C)(C)C | -9.48% (inactive) |
| C=C(C)C(=O)OCCCCCC | -8.79% (inactive) |
| C1CCC2OC2C1 (stereo not given) | -15.8% (inactive) |
| CNc1ccccc1 | 1.36% (inactive) |
| C1COC1 | -24.9% (inactive) |
| O=Cc1ccc(C(=O)O)cc1 | -2.58% (inactive) |
| CCCCCCC=O | -10.8% (inactive) |
| CC(C)(c1cc(Br)c(OCC(Br)CBr)c(Br)c1)c1cc(Br)c(OCC(Br)CBr)c(Br)c1 (stereo not given) | -2.46% (inactive) |
| Cc1ccc(C#N)cc1 | -15.1% (inactive) |
| Cc1ccc(C)c(N)c1 | -2.5% (inactive) |

| SMILES | activity change, negative = cytotoxicity |
| --- | --- |
| CC/C=C/C#N | -9.37% (inactive) |
| Nc1ccc(F)cc1F | -8.52% (inactive) |
| O=C(Cl)c1cccc([N+](=O)[O-])c1 | 5.43% (inactive) |
| CC(C)N=C=NC(C)C | -0.854% (inactive) |
| Cc1cc(C)cc(O)c1 | 4.5% (inactive) |
| CCCCN(CCO)CCCC | -11.6% (inactive) |
| Cc1ccc(CO)cc1 | -17.2% (inactive) |
| CC1CCC2CC1C2(C)C (stereo not given) | -2.22% (inactive) |
| O=Cc1cccc(Br)c1 | 8.34% (inactive) |
| CC(C)Nc1ccccc1 | 0.58% (inactive) |
| CC(=O)c1nccs1 | 6.37% (inactive) |
| CCCCC=O | -7.14% (inactive) |
| CC(C)(C)c1ccc(OCC2CO2)cc1 (stereo not given) | -23.6% (inactive) |
| CCOCCO | -4.29% (inactive) |
| Clc1cc(Cl)cc(Cl)c1 | -2.6% (inactive) |
| Cc1cccc(C)c1O | -27.5% (inactive) |
| Nc1cc(Cl)c(N)c(Cl)c1 | -4.69% (inactive) |
| NC(=O)/N=N/C(N)=O | -11.3% (inactive) |
| ClC/C=C/CCl | -24.9% (inactive) |
| NC(=O)NC(N)=O | -3.53% (inactive) |
